Screening results as filed in PubChem BioAssay.
BJeLR viability: MLPCN primary cell-based screen for lethality selective to Ras in HRASV12 cells | BJeLR (HRASV12) viability, CellTiter-Glo ATP luminescence, 48 h | inhibition, % (test concentration not listed) | 300,000 compounds, 0.17% hits | AID 1554, 2009; in the data active = inhibition above about 50%; inconclusive = no clear call, values can overlap the other calls
Anthrax LF inh2: Bacillus anthracis LF protease inhibitors, primary screen, biochemical, multiplex microsphere, MLPCN library | inhibition, % at 10 µM | 360,000 compounds, 0.12% hits | multiplex microsphere protease cleavage assay
Target sequence (P15917 whole entry, looked up): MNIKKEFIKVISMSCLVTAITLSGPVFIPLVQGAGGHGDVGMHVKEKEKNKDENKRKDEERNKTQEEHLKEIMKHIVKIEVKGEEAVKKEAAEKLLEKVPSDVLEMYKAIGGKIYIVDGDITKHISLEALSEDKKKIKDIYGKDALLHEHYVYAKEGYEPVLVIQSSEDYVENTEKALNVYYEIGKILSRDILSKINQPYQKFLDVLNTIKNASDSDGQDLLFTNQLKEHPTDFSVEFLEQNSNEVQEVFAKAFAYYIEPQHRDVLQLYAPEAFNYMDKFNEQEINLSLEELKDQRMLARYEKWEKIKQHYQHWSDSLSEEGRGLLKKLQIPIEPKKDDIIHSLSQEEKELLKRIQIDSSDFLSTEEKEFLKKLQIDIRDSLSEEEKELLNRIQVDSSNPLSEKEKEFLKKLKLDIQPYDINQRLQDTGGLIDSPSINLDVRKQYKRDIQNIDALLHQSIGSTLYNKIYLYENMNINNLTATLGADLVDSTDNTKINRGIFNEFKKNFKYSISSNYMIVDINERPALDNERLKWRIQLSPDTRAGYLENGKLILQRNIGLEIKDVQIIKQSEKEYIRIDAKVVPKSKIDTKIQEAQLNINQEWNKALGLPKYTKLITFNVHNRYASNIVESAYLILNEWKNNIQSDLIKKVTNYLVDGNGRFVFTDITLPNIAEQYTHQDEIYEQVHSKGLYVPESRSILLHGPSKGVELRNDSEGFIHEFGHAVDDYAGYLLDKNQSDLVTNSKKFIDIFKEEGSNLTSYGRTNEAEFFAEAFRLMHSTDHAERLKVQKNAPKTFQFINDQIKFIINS
SARS 3CLpro inh: SARS-CoV 3CLpro protease inhibitors, primary screen, biochemical, quenched FRET | AID 1706, 2009 | inhibition, % at 6 µM | recombinant SARS-CoV 3CLpro, quenched FRET peptide cleavage | 290,000 compounds, 0.14% hits; in the data active = inhibition above about 12%
BoNT A protease: BoNT/A light chain protease inhibitors, primary screen, biochemical, flow cytometry, MLPCN library. AID 588499, 2011. Botulinum neurotoxin type A light chain protease (Clostridium botulinum A str. ATCC 3502). multiplex microsphere protease substrate cleavage. 360,000 compounds, 0.17% hits. inhibition, % at 10 µM
BoNT-F LC inh: BoNT/F light chain protease inhibitors, primary screen, biochemical, flow cytometry, MLPCN library | Botulinum neurotoxin type F light chain protease (Clostridium botulinum) | Multiplex microsphere protease cleavage assay | inhibition, % at 10 µM | 360,000 compounds, 0.22% hits | AID 588497, 2011; in the data active = inhibition above about 35%, passing the limit was not always enough; inconclusive = no clear call, values can overlap the other calls
Bead autofluor: flagged as autofluorescent in microsphere protease counterscreen; compound autofluorescence counterscreen, microsphere flow cytometry; stronger effect = higher value; fluorescence intensity (test concentration not listed); 360,000 compounds, 3.1% hits; AID 624483; in the data active = fluorescence intensity above about 16000; inconclusive = no clear call, values can overlap the other calls
Large screens that a line does not name were inactive; ! = not confirmed by another sample. Shown are actives, neighbours in structure and some others; about 3.6% of the full set was active somewhere. Cut-off read from the data, not from the text of the source, unless noted: active = inhibition above about 30%; inconclusive = no clear call, values can overlap the other calls; inactive = below that.

Cc1cccc(N(CC(=O)Nc2ccc(CC#N)cc2)S(C)(=O)=O)c1	none
O=C(/C=C/c1cccc2ccccc12)c1ccncc1	BJeLR viability 70.8
O=C(NCCSc1ccc(Cl)cc1)c1ccco1	Bead autofluor 21843
COc1ccc(N(CC(=O)NCCC2=CCCCC2)S(C)(=O)=O)cc1OC	Bead autofluor 22438
COc1cc(CN2CCc3c([nH]c4ccccc34)C2)cc(OC)c1	Bead autofluor 18016
CC(C)(C)c1ccc(OCC(=O)NC2CCS(=O)(=O)C2)cc1 (stereo unspecified)	BoNT A protease inconclusive, Bead autofluor 19473
N#CC(c1ccccn1)(c1ncc(C(F)(F)F)cc1Cl)N1CCOCC1 (stereo unspecified)	BoNT A protease inconclusive, Bead autofluor 22287
O=C(Oc1cccnc1)c1cc(S(=O)(=O)N2CCOCC2)ccc1Cl	none
CC(=O)c1ccc(OCC(=O)NC(=O)NC2CCCC2)cc1	none (no result: BJeLR viability, SARS 3CLpro inh)
CCC(=O)N1CN(S(=O)(=O)c2ccc(C)cc2)CC1C (stereo unspecified)	Bead autofluor 21656
O=C(CCn1c(=S)oc2ccccc21)NC1CCCCCC1	none
CCC1CCCCN1S(=O)(=O)c1ccc(C(=O)N(CCCN(C)C)c2nc3cc4c(cc3s2)OCO4)cc1 (stereo unspecified)	none (no result: Anthrax LF inh2, BoNT A protease, BoNT-F LC inh, Bead autofluor)
CCC(Oc1ccc(C)c(C)c1)C(=O)O (stereo unspecified)	Bead autofluor 16400
c1ccc2c(c1)oc1c(Nc3ccc4c(c3)OCCO4)ncnc12	Bead autofluor 19956
O=C(c1ccc2c(c1)OCCO2)N1CCN(c2ccc([N+](=O)[O-])cc2)CC1	none (no result: Anthrax LF inh2, BoNT A protease, BoNT-F LC inh, Bead autofluor)
CCN(C(=O)CSc1nnc2nc(C)cc(C)n12)c1ccccc1	none
COc1cc(/C=C2\C(=N)N3N=C(S(C)(=O)=O)SC3=NC2=O)cc(OC)c1OCCOc1ccccc1C	BoNT-F LC inh inconclusive
COc1ccc(C2=Nn3c(nnc3-c3ccccn3)SC2)cc1	BoNT A protease inconclusive, Bead autofluor 24133
O=C(NC1CCCC1)C1CCN(S(=O)(=O)c2ccccc2)CC1	none
NS(=O)(=O)c1ccc(CCNC(=O)c2ccccc2Cc2ccccc2)cc1	none
Cc1cc(Br)ccc1NC(=S)N1CCOCC1	BoNT-F LC inh inconclusive
Cc1ccccc1Cn1cc(NC(=O)c2noc3c2CC(C(C)(C)C)CC3)cn1 (stereo unspecified)	BoNT A protease inconclusive, Bead autofluor 16905
COc1ccc(CNC(=O)c2cc(C)nn2-c2ccccc2)cc1	none
Nc1nc(Br)c2c(F)cccc2c1-c1ccccc1	Bead autofluor 21859 (no result: BJeLR viability)
Cc1cc(NC(=O)CSc2nnc(Cc3ccccc3)n2C)no1	none
CN(CC(=O)O/N=C(\N)c1ccc([N+](=O)[O-])cc1)S(=O)(=O)c1ccccc1	none
O=C(Nc1ccc(N2CCN(C(=O)c3cccs3)CC2)c(Cl)c1)c1ccco1	Bead autofluor 16928
CC1(C)CC(=O)C(C2C3=C(CC(C)(C)CC3=O)Oc3ccccc32)=C(O)C1 (stereo unspecified)	none
CCn1c(C)nc2c(=O)oc3ccccc3c21	Bead autofluor 21816
O=C(Cn1nc(Br)nc1Br)c1ccccc1	none
O=C(NCc1cccnc1)C1CCCN(Cc2cnn(-c3ccccc3)c2-n2cccc2)C1 (stereo unspecified)	Bead autofluor 23887
COc1ccccc1/C=C1\SC(=S)N(CCC(=O)NCCCn2ccnc2)C1=O	BJeLR viability 78
CCCCOCCCNc1ncnc2c1[nH]c1ccccc12	Bead autofluor 23545
O=C(Nc1cc(S(=O)(=O)N2CCOCC2)ccc1N1CCOCC1)C1CCCO1 (stereo unspecified)	none
Cc1cc(C)n(-c2nc3ccccc3c(=O)n2OCc2ccc(F)cc2)n1	none
COc1ccc(CNS(=O)(=O)c2ccc(C)cc2)cc1	none (no result: SARS 3CLpro inh)
Cn1c(=O)cc(OCCCC(=O)N2CCCCC2)c2ccccc21	Bead autofluor 22743
Cn1c(SCC(=O)c2ccc(F)cc2)nnc1-c1cnccn1	Bead autofluor 18205
CNc1nc(Cl)c(SC)c(NCc2cccc(OC)c2)n1	BoNT-F LC inh 48
Cc1ccc(N2C(=O)NC(=O)C3(Cc4ccccc4N4CCCC43)C2=O)cc1 (stereo unspecified)	BoNT A protease inconclusive, Bead autofluor 19892
C/C(=N\NC(=O)c1c[nH]c2ccccc12)c1ccc(C)o1	Bead autofluor 23011
Nc1nc(-c2cccnc2)nn1C(=O)CCc1ccccc1	none
CCOC(=O)CNC(=O)COc1coc(CN2CCN(c3ccccc3)CC2)cc1=O	none
Cc1cc(C)nc(N2CCC(C(=O)Nc3cccc(C(F)(F)F)c3)CC2)n1	Bead autofluor 17064
O=C(NCCO)/C(=C/c1ccc(Br)cc1)NC(=O)c1cccs1	Bead autofluor 23982
Cc1ccccc1-c1ccc(=O)n(CC(=O)Nc2ccc(N3CCOCC3)cc2)n1	BoNT A protease inconclusive, Bead autofluor 20524
COc1cc(-c2noc(CCCC(=O)Nc3ccc(C(N)=O)cc3)n2)cc(OC)c1OC	none
N/C(=N\OC(=O)c1ccc(Cl)c([N+](=O)[O-])c1)c1ccccn1	none
Cc1ccc(S(=O)(=O)c2c(N)n(CCCO)c3nc4ccccc4nc23)cc1	none
CCOc1cc2[nH]c(=S)n(CCCOC)c(=O)c2cc1OCC	none
O=C(Cn1nc(-c2ccccc2)ccc1=O)Nc1ccc(N2CCN(C(=O)c3ccccc3)CC2)cc1	Bead autofluor 22910
Cc1ccnc(NC(=O)CCCOc2cc(=O)n(C)c3ccccc23)c1	BoNT A protease inconclusive, Bead autofluor 21080!
COc1cccc(CN2CCC(C(=O)N3CCN(c4ccccc4F)CC3)CC2)c1	none
O=C(CSc1nnc2scc(-c3ccccc3)n12)Nc1nsc(-c2ccccc2)n1	Bead autofluor 20413
